Laboratory results reported in PubChem BioAssay (NCI).
This is part of a sample that, as a whole, favours compounds with a hit. Of some 83,000 tested, about 20% had one in any assay.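 Compound tested at a single concentration for 48 hours in 96-well plates; a percent growth value below 10 was scored as active.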 Values without a mark were called inactive. Activity calls are given as the source filed them.

Experiments:
Assay in all cases: NCI-60 one-dose screen, 48 h (100 = growth as untreated, 0 = no growth, -100 = all killed)
Settings in all cases: 10 µM unless noted
NCI-H23 lung = test system: NCI-H23 lung
NCI-H226 lung = test system: NCI-H226 lung
NCI-H322M lung = test system: NCI-H322M lung
HOP-62 NSCLC = test system: HOP-62 NSCLC
NCI-H460 lung = test system: NCI-H460 lung
HOP-92 NSCLC = test system: HOP-92 NSCLC
NCI-H522 lung = test system: NCI-H522 lung
A549/ATCC NSCLC = test system: A549/ATCC NSCLC
786-0 renal = test system: 786-0 renal
COLO 205 colon = test system: COLO 205 colon
DU-145 prostate = test system: DU-145 prostate
K-562 leukemia = test system: K-562 leukemia
MALME-3M melanoma = test system: MALME-3M melanoma
MDA-MB-231 breast = test system: MDA-MB-231 breast
SF-268 CNS = test system: SF-268 CNS
SF-295 CNS = test system: SF-295 CNS
SF-539 CNS = test system: SF-539 CNS
M14 melanoma = test system: M14 melanoma
UACC-257 melanoma = test system: UACC-257 melanoma
RXF 393 renal = test system: RXF 393 renal

| SMILES | growth (NCI-H23 lung) | growth (NCI-H226 lung) | growth (NCI-H322M lung) | growth (HOP-62 NSCLC) | growth (NCI-H460 lung) | growth (HOP-92 NSCLC) | growth (NCI-H522 lung) | growth (A549/ATCC NSCLC) | growth (786-0 renal) | growth (COLO 205 colon) | growth (DU-145 prostate) | growth (K-562 leukemia) | growth (MALME-3M melanoma) | growth (MDA-MB-231 breast) | growth (SF-268 CNS) | growth (SF-295 CNS) | growth (SF-539 CNS) | growth (M14 melanoma) | growth (UACC-257 melanoma) | growth (RXF 393 renal) |
| --- | --- | --- | --- | --- | --- | --- | --- | --- | --- | --- | --- | --- | --- | --- | --- | --- | --- | --- | --- | --- |
| CC1(C)[C@H](O)[C@H](F)C[C@@]2(C)Oc3ccc(C(=O)Nc4ccc5c(c4)NC(=O)C54CCN(CCCCC#N)CC4)cc3C[C@H]12 | 55.4% | 69.9% | 91.9% | 12.8% | 21.3% | 41.7% | -4.72% (active) | 19.5% | 21.5% | -23.7% (active) | 48.5% | 2.93% (active) | 13.5% | 28.8% | 43.6% | -59.6% (active) | 8.86% (active) | -6.54% (active) |  |  |
| O=C1C=C(N2C3C4CCC(C4)C32)C(=O)C=C1c1ccccc1 (centres undefined) | 106% | 107% | 107% | 108% | 90.2% | 96.9% | 51% | 94.9% | 102% | 115% | 105% | 32.9% | 55.4% | 76.6% | 89.6% |  | 96.5% | 111% | 73.1% |  |
| CCNc1nc(Cl)nc(NCC)n1 | 111% | 90.4% | 100% | 93% | 102% | 65.1% | 105% | 85.7% | 108% | 102% | 123% | 35.1% | 133% | 104% | 102% | 84.1% | 97.2% | 101% | 89% |  |
| Cc1ccc(C(=O)NCCCOc2ccc(N)cc2Cl)cc1S(=O)(=O)F | 98.9% | 89% | 87.2% | 89.1% | 102% | 96.6% | 73.5% | 90.1% | 86% | 105% | 107% | 91.9% | 87.6% | 106% | 102% | 86.3% | 103% | 97.8% | 87.1% |  |
| COC(=O)CC12CC(NC(=O)c3csc([C@@H](C[C@H](C(C)C)N(C)C(=O)[C@@H](NC(=O)[C@H]4CCCCN4C)C(C)C)OC(C)=O)n3)(C1)C2 | 21.3% | 23.1% | 43% | 6.8% (active) | 7.76% (active) | 35.7% | 10.8% | 18% | 12% | -54.7% (active) | 14% | 9.94% (active) | 51% | 6.67% (active) | 26.1% | -7.27% (active) | -12.8% (active) | 7% (active) |  |  |
| C[C@]12CCc3nc(Nc4ccccc4F)sc3C1=CC[C@@H]1[C@@H]2CC[C@]2(C)C(=O)CC[C@@H]12 | 77.7% | 85.9% | 86.5% | 87.2% | 60.3% | 116% | 79.1% | 76.7% | 38.5% | 75.7% | 28.4% | 21.7% | 75.7% | 92.5% | 78.8% | 51% | 41.4% | 75.1% | 90.7% |  |
| O=C(O)CNC(=O)C(Cl)(Cl)Cl | 106% | 94.1% | 97.7% | 107% | 96.2% | 87.2% | 85.1% | 98.2% | 98.8% | 106% | 107% | 108% | 97.6% | 103% | 104% |  | 103% | 107% | 88% | 92.1% |
| CN(C)C(=O)Oc1ccccc1 | 104% | 105% | 109% | 96.3% | 97.5% | 101% | 112% | 103% | 107% | 112% | 108% | 111% | 109% | 115% |  | 103% | 93.7% | 103% | 98.9% | 122% |
